From PubChem BioAssay
An excerpt weighted towards active compounds, which were near 18% of everything screened.
DT40 TDP1 CPT: qHTS for Inhibitors of human tyrosyl-DNA phosphodiesterase 1 (TDP1): qHTS in cells in presence of CPT | chicken DT40 Tdp1-/-;hTDP1 cells + 20 nM CPT, ATP luminescence, 48 h | Potency, µM (top dose mostly 46.2 µM), without a hit: at the highest dose activity change, negative = growth inhibition, actives largely listed as inhibitors | actives 12% (n = 420,000); further: potency means the concentration at half of the fitted maximal effect; nearly all actives have a fitted effect of over 55% in size
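Chicken DT40 Tdp1-/- cells stably complemented with human TDP1 were seeded at 400 cells/well in medium containing 20 nM camptothecin, exposed to pin-transferred compounds, and grown at 37 °C for at least 48 hr. Viability was read as ATP luminescence.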
DT40 TDP1 no CPT: qHTS for Inhibitors of human tyrosyl-DNA phosphodiesterase 1 (TDP1): qHTS in cells in absence of CPT; DT40 Tdp1-/- hTDP1 cells, no CPT, ATP luminescence, 48 h; Potency, µM (doses to about 46.2 µM), without a hit: at the top dose activity change, negative = growth inhibition, actives largely listed as inhibitors; actives 15% (n = 420,000); further: potency means the concentration at half of the fitted maximal effect; nearly all actives have a fitted effect of over 55% in size
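Stably hTDP1-transfected Tdp1-null chicken DT40 cells were treated with library compounds minus camptothecin and grown for at least 48 hr at 37 °C, after which cellular ATP was quantified by luminescence.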
LDHA inh: qHTS assay for inhibitors of human lactate dehydrogenase | actives 0.15% (n = 480,000) | AID 1347041, 2019 | activity change, % (values are at about 110 or 230 µM) | L-lactate dehydrogenase A chain (Homo sapiens), P00338 | purified LDHA, NADH/diaphorase-resazurin fluorescence; hits give low values; in the data active means activity change below about -30%; inconclusive means mostly about -25% to -30%;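 further: plate controls were DMSO wells for no effect and wells without enzyme for full effect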
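Human LDH5 at 2 nM final in Tris HCl pH 7.4 with 0.06 mM NADH and 0.2 mM pyruvate, reacted 5 minutes at room temperature. Remaining NADH coupled via diaphorase/resazurin; resorufin fluorescence read at 0 and 20 minutes, normalized to enzyme-free and DMSO wells.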
IL-1B inflam inh: qHTS for Inhibitors of Inflammasome Signaling: IL-1-beta AlphaLISA Primary Screen; THP-1 LPS/ATP IL-1B secretion, AlphaLISA, 16 h; hits give low values; activity change, % at 57.5 µM; actives 4.7% (n = 360,000); in the data active means activity change below about -50%; inconclusive means mostly about -30% to -49%
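THP-1 cells pretreated 1 hr with compounds (up to 57.5 uM final), then stimulated with LPS (250 ng/mL final) plus ATP (1.25 mM final); secreted IL-1B measured by AlphaLISA after 16 hr, decreased signal indicating inhibition.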
Gal4-VP16 FLuc: VP16 counterscreen qHTS for inhibitors of ROR gamma transcriptional activity. Potency, µM (series often up to 53.6 µM), without a hit: at the top dose activity, negative = inhibition, most hits filed as inhibitors. Drosophila S2 Gal4-VP16 UAS-luciferase, luminescence, 20 h. actives 3.5% (n = 310,000);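 further: Gal4-VP16 expression switched on by copper sulfate through the metallothionein promoter; potency means the concentration at half of the fitted maximal effect; nearly all actives have a fitted effect of over 50% in size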
RORgamma inh: qHTS for inhibitors of ROR gamma transcriptional activity | Potency, µM (top dose mostly 53.6 µM), for inactives: top-dose activity change, negative = inhibition, usual class: inhibitors | AID 2551, 2010 | actives 5.4% (n = 310,000) | Drosophila S2 Gal4-RORgamma UAS-luciferase reporter, 20 h; further: potency means the concentration at half of the fitted maximal effect; nearly all actives have a fitted effect of over 60% in size
Target sequence (P51450 whole entry, looked up, the tested form may be a part): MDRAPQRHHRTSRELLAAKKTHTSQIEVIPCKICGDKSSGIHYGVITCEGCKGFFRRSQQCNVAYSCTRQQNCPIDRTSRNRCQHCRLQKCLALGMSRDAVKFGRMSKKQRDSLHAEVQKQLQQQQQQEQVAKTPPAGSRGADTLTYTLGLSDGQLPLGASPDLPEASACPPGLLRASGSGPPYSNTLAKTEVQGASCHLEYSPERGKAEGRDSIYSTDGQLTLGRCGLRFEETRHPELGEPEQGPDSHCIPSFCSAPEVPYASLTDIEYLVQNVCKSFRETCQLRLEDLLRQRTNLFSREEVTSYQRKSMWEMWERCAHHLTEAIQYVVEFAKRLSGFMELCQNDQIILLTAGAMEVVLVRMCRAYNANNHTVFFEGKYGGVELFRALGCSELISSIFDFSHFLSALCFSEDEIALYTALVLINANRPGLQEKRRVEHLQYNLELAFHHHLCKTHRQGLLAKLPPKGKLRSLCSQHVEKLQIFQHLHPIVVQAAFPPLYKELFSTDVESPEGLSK
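Using a luciferase readout, inhibitors were identified by reduced reporter activity in Drosophila cells coexpressing a copper-inducible Gal4–ROR gamma fusion and UAS-driven Photinus luciferase, incubated 20 hr after 700 uM copper sulfate.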
* marks the source's active call; other numbers are inactive results; [ ] = another dose, or the depositor's remark. Unless noted, the call rests on the fitted dose curve; in most records, active means well fitted curve in the direction sought with a large enough effect; inconclusive means small, poorly fitted or top-dose-only effect, or another doubt; inactive means no such curve, though single readings can be large; an effect the other way counts as inactive or inconclusive. Unless noted, on the % scale 0 is the no-effect control and ±100 the full control effect.

COc1ccc(NC(=O)C(C)N(C)Cc2ccc3ccccc3c2)cc1 (stereo not drawn) was read as DT40 TDP1 CPT inconclusive, DT40 TDP1 no CPT 13µM*, LDHA inh -3, IL-1B inflam inh inconclusive, Gal4-VP16 FLuc -10% and RORgamma inh inconclusive.
`C#CCN1C(=O)C(O)(CC(=O)c2cccc(OC)c2)c2ccccc21` (stereo not drawn) gave DT40 TDP1 CPT 5.8µM*, DT40 TDP1 no CPT 4.6µM*, LDHA inh 9, IL-1B inflam inh 40, Gal4-VP16 FLuc 2% and RORgamma inh inconclusive.
CC1CCCCN1S(=O)(=O)c1ccc(C(=O)Nc2ccc3ccccc3n2)cc1 (stereo not drawn) was read as LDHA inh 1.
`N#Cc1ccccc1OCC(=O)N1CCc2ccccc2C1` gave DT40 TDP1 CPT 1%, DT40 TDP1 no CPT -4%, LDHA inh -2, IL-1B inflam inh 0, Gal4-VP16 FLuc 22% and RORgamma inh inconclusive.
For Cc1ccc(-n2nnnc2SCC(=O)NCC2(N3CCOCC3)CCCCC2)c(C)c1 the results were DT40 TDP1 CPT inconclusive, DT40 TDP1 no CPT 16µM*, LDHA inh -3 and IL-1B inflam inh -13.
For Cc1cccc(C(=O)Nc2ccc3oc(-c4ccc(F)cc4)nc3c2)c1 the results were LDHA inh 4.
NC1=NC[C@H](c2ccccc2)N1CCCCC1CCCCC1 was read as DT40 TDP1 CPT 5.2µM*, DT40 TDP1 no CPT 7.3µM*, LDHA inh -1, IL-1B inflam inh -83*, Gal4-VP16 FLuc -2% and RORgamma inh -1%.
CC(C)C(=O)Nc1ccc(NC(=S)NC(=O)c2ccccc2F)cc1 was read as DT40 TDP1 CPT -25%, DT40 TDP1 no CPT -14%, LDHA inh -4, IL-1B inflam inh -12, Gal4-VP16 FLuc 2% and RORgamma inh 13%.
For CCCCNc1nc(C)nc2c1nc(-c1ccccc1)n2C1CCN(Cc2ccccc2)C1 (stereo not drawn) the results were Gal4-VP16 FLuc -12% and RORgamma inh 11µM*.
COc1cccc(/C=N/NC(=O)CCCC(=O)Nc2ccc(Br)cc2)c1 was read as DT40 TDP1 CPT 21µM*, DT40 TDP1 no CPT 21µM*, LDHA inh 1, IL-1B inflam inh 4, Gal4-VP16 FLuc -6% and RORgamma inh inconclusive.
Screening Cc1ccc(/C=[N+](\[O-])c2ccccc2)cc1 returned LDHA inh 11.
For CC(=O)Nc1ccc(NC(=O)c2cc(=O)c3ccc(C)c(C)c3o2)cc1 the results were LDHA inh -9.
Screening CCCCSc1nc(C)cc(C)c1S(=O)(=O)c1ccccc1C returned DT40 TDP1 CPT 18µM*, DT40 TDP1 no CPT inconclusive, LDHA inh 1, IL-1B inflam inh 19, Gal4-VP16 FLuc inconclusive and RORgamma inh -3%.
Screening CCSc1nsc(NC(=O)Nc2cccc(OC)c2)n1 returned DT40 TDP1 CPT inconclusive, DT40 TDP1 no CPT inconclusive, LDHA inh -1, IL-1B inflam inh -97*, Gal4-VP16 FLuc -14% and RORgamma inh 18%[1.91 µM].
`Fc1ccc(C2CC(c3cccs3)=NN2C(=S)Nc2ccccc2)cc1` (stereo not drawn) gave DT40 TDP1 CPT inconclusive, DT40 TDP1 no CPT inconclusive, LDHA inh -23, IL-1B inflam inh -13, Gal4-VP16 FLuc -11% and RORgamma inh 7.9µM*.
Screening Cc1nnc(C)n1/N=C/c1cc2ccccc2nc1Cl returned DT40 TDP1 CPT 2.6µM*, DT40 TDP1 no CPT 2.9µM*, LDHA inh -8, IL-1B inflam inh 92, Gal4-VP16 FLuc 5% and RORgamma inh -11%.
`Cc1nc2ccccc2n(CC(=O)Nc2cc(Cl)cc(Cl)c2)c1=O` gave DT40 TDP1 CPT 9.2µM*, DT40 TDP1 no CPT 15µM*, LDHA inh 2, IL-1B inflam inh 13, Gal4-VP16 FLuc 2% and RORgamma inh 13%.
`CC1CCCC(NC(=O)Cc2cccc3ccccc23)C1C` (stereo not drawn) gave LDHA inh 9.
`CC(C)N(C(=O)Cn1c(CN2CCCCC2)nc2ccccc21)c1ccccc1` gave LDHA inh -5.
For CCC(Oc1ccccc1)C(=O)N(Cc1ccccc1)c1ccccn1 (stereo not drawn) the results were DT40 TDP1 CPT inconclusive, DT40 TDP1 no CPT 16µM*, LDHA inh -2, IL-1B inflam inh 0, Gal4-VP16 FLuc inconclusive and RORgamma inh -8%.
Cc1ccc2nc(C)c(C(=O)N3CCCC3C3CCCC3)cc2c1 (stereo not drawn) was read as LDHA inh 20.
For CN1c2ccsc2C(O)=C(C(=O)Nc2ccccc2)S1(=O)=O the results were DT40 TDP1 CPT inconclusive, DT40 TDP1 no CPT inconclusive, LDHA inh -6, IL-1B inflam inh 13, Gal4-VP16 FLuc 1% and RORgamma inh 13%.
Cc1cc(C)c(O)c(-c2cc(C(=O)Nc3cccnc3)[nH]n2)c1 was read as DT40 TDP1 CPT inconclusive, DT40 TDP1 no CPT inconclusive, LDHA inh -10, Gal4-VP16 FLuc -25% and RORgamma inh -33%.
`CCCN1C2CCCC1CC(NC(=S)Nc1cccc(C)c1C)C2` (stereo not drawn) gave DT40 TDP1 CPT -18%, DT40 TDP1 no CPT inconclusive, LDHA inh -10, IL-1B inflam inh inconclusive, Gal4-VP16 FLuc -8% and RORgamma inh 5%.
For C=CCN(CC=C)S(=O)(=O)c1ccc(NC(=S)NC(=O)c2ccco2)cc1 the results were DT40 TDP1 CPT inconclusive, DT40 TDP1 no CPT 18µM*, LDHA inh -3, IL-1B inflam inh -21, Gal4-VP16 FLuc inconclusive and RORgamma inh 0%.
`CCOc1ccccc1C1NC(=O)NC(CN2CCN(c3ccccn3)CC2)=C1C(=O)OC` (stereo not drawn) gave LDHA inh -25.
Screening N#C/C(=C\c1ccccc1)c1nc2ccccc2[nH]1 returned LDHA inh 14.
`COc1ccc(N2CCN(C(=O)CN(c3cccc(OC)c3)S(=O)(=O)c3ccccc3)CC2)cc1` gave DT40 TDP1 CPT 21µM*, DT40 TDP1 no CPT 15µM*, LDHA inh 0, IL-1B inflam inh -13, Gal4-VP16 FLuc 28% and RORgamma inh inconclusive.
`CC(C)N(Cc1nc(-c2ccccc2)no1)C(=O)Cc1ccccc1` gave DT40 TDP1 CPT -28%, DT40 TDP1 no CPT inconclusive, LDHA inh -2, IL-1B inflam inh -5, Gal4-VP16 FLuc -1% and RORgamma inh 7%.
`C/C(=N\NC(=O)c1ccc(C)cc1C)c1ccc2c(c1)Nc1ccccc1S2` gave DT40 TDP1 CPT inconclusive, DT40 TDP1 no CPT 16µM*, LDHA inh 1, IL-1B inflam inh 27, Gal4-VP16 FLuc -25% and RORgamma inh -11%.
